The structures appear in SMILES notation. A number with no mark means an inactive call. Active and inactive are the calls of the source. No rule for the calls is given here.
Potency is read from the fitted curve at half-maximal effect.

The assay relates to HIV-1 nucleocapsid protein NCp7 (binding to TG oligonucleotide). The assay is described as follows: HIV Nucleocapsid (AID 346).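 Also: potency is for inhibitors that block NC binding and lower polarization.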 The settings on record: HIV-1 NC / fluorescein-TGTGTGTG probe, fluorescence polarization. The gist of the method: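 HIV-1 NC (100 nM) binding to fluorescein-labelled ssDNA TG4xF (10 nM) in Hepes pH 7.5, 250mM NaCl, 1uM ZnCl2, TCEP and 2-mercaptoethanol; compounds pin-transferred, 1 hr room temperature, fluorescence polarization read on CCD imager.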
(In general: In fluorescence polarisation assays a small probe gives low polarisation when free and higher when bound to something large.)
`COc1ccccc1CNc1ccnc(-c2c(C)noc2C)n1`: the Potency was over 20 µM.
Under `COc1ccc(Oc2ncc3nc(CCc4ccccc4)c(=O)n(C)c3n2)cc1` stands over 20 µM.
As to `COc1ccc(C(=O)N2CCC[C@@]3(CCN(c4cccc(-c5ccccc5)c4)C3)C2)cc1`, the Potency was over 20 µM.
With `CCNc1ncc2ncc(=O)n(CCc3ccccc3)c2n1` the figure was over 20 µM; with `Cn1cccc1C(=O)N1CCC2(CCCN(c3ccccc3)C2)CC1`, over 20 µM.
With `COCC(=O)N1CCC2(CC1)CCN(C(=O)Nc1ccc(OC)cc1)CC2` the figure was over 20 µM; with `COc1cccc(Nc2ncc3nc(-c4cccs4)c(=O)n(-c4ccccc4)c3n2)c1`, 6.57 µM (active).
Under `CN1CC[C@@]2(CCCN(C(=O)c3cccc(F)c3)C2)C1` stands over 20 µM; under `c1cncc(-c2nc(NCc3cccs3)c3ccccc3n2)c1`, over 20 µM.
For `Cc1noc(C)c1-c1ccc2ncnc(NCc3cccnc3)c2c1`, the Potency was over 20 µM.
With `COc1ccc(CNc2ncnc3ccc(-c4ccc5c(c4)OCO5)cc23)c(OC)c1` the figure was over 20 µM; with `N#Cc1ccc(CN2CCCC3(CCN(C(=O)c4csnn4)CC3)C2)cc1`, over 20 µM; with `COc1ccccc1CNc1ccnc(-c2ccccc2C(F)(F)F)n1`, over 20 µM.
Under `O=C(c1cnccn1)N1CCC2(CC1)CN(Cc1cc(C(F)(F)F)cc(C(F)(F)F)c1)C2` stands over 20 µM; under `CN1CCN(c2ncc3nc(-c4ccccc4)c(=O)n(-c4ccccc4)c3n2)CC1`, over 20 µM.
For the molecule `COCC(=O)N1CCC2(CC1)CCN(c1ccncc1)CC2`, the Potency is over 20 µM.
As for `Cc1noc(C)c1C(=O)N1CCC[C@@]2(CCN(c3ccccn3)C2)C1`, the Potency was over 20 µM.
Under `CN(C)c1ccc(-c2cncnc2N(C)Cc2ccco2)cc1` stands over 20 µM.
Under `Cn1c(=O)cnc2cnc(OCc3ccccc3)nc21` stands over 20 µM.
Under `FC(F)(F)c1ccccc1-c1nc(N2CCOCC2)c2ccccc2n1` stands over 20 µM; under `O=S(=O)(c1ccccc1)N1CCC2(CCN(c3ccccc3)CC2)CC1`, over 20 µM; under `CCNc1ncc2nc(-c3cn(C)c4ccccc34)c(=O)n(CCC#N)c2n1`, over 20 µM.
Turning to `CN(C)c1ncc2nc(-c3cccc(C#N)c3)c(=O)n(CCC#N)c2n1`, the Potency is over 20 µM.
With `COc1ccc(Oc2ncc3nc(-c4cc(F)cc(F)c4)c(=O)n(C4CC4)c3n2)cc1` the figure was over 20 µM.
For the molecule `CS(=O)(=O)N1CCC2(CCCN(c3ncccn3)C2)CC1`, the Potency was over 20 µM.
Under `Cn1cccc1C(=O)N1CCC[C@@]2(CCN(Cc3nccs3)C2)C1` stands over 20 µM.
With `CN(C)C(=O)c1ccc(-c2ccc3ncnc(NC4CC4)c3c2)cc1` the figure was over 20 µM; with `c1cncc(-c2cncnc2NCc2cccs2)c1`, over 20 µM; with `O=C(Nc1ccccc1)N1CCC2(CC1)CCN(C(=O)c1cccc(F)c1)CC2`, over 20 µM.
Regarding `COCCn1c(=O)c(-c2ccc(F)cc2)nc2cnc(N3CCOCC3)nc21`, the Potency was over 20 µM.
With `CNc1nc(-c2ccccc2OC)nc2ccccc12` the figure was over 20 µM; with `O=c1c(-c2cc(F)cc(F)c2)nc2cnc(Oc3ccccc3)nc2n1C1CC1`, over 20 µM.
Under `CN(C)c1ccc(-c2nccc(NCc3cccs3)n2)cc1` stands over 20 µM; under `O=S(=O)(c1ccccc1)N1CCC2(CC1)CN(c1ccncc1)C2`, over 20 µM; under `Cn1cc(-c2nc3cnc(Oc4ccccc4)nc3n(C)c2=O)c2ccccc21`, over 20 µM.
With `O=C(c1ccncc1)N1CCC2(CCN(Cc3cc(C(F)(F)F)cc(C(F)(F)F)c3)CC2)CC1` the figure was over 20 µM; with `N#Cc1ccccc1-c1nc(NCCN2CCOCC2)c2ccccc2n1`, over 20 µM; with `Cc1cnc(CNc2nc(-c3ccccc3C)nc3ccccc23)cn1`, over 20 µM.
Regarding `CN1CCN(c2ncc3nc(-c4cccs4)c(=O)n(Cc4ccc(F)cc4)c3n2)CC1`, the Potency is over 4 µM.
Under `O=c1c(CCc2ccccc2)nc2cnc(N3CCNCC3)nc2n1Cc1ccc(F)cc1` stands over 20 µM.
